Bioassay records (PubChem)
Shown are actives, neighbours in structure and some others; about 6.5% of the full set was active somewhere.
HCMV inh: qHTS Assay for inhibitors of the human cytomegalovirus (HCMV); HFF cells, HCMV-luciferase reporter, 72 h; hits give low values; activity change, negative = inhibition, % at 57.5 µM; hit rate 4.5% among 410,000; AID 1259415, 2018; in the data active = activity change below about -60%; inconclusive = no clear call, values can overlap the other calls; inactive = above about -39%
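After 16 h attachment at 37C, HFF cells received test compound and HCMV-luciferase (1 PFU/cell); reporter luminescence read 72 h later, data normalized against buffer-only and known inhibitor Salinomycin.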
FMDV inh: High Throughput Screening for Foot and Mouth Disease Virus Antivirals; FMDV antiviral cell-based qHTS; Potency, µM (series often up to 57.9 µM), for the others: top-dose activity change, negative = inhibition, hits mostly inhibitors; hit rate 1.2% among 410,000; calls by dose curve; tested in HEK293T cells; note: read-out not given here; potency is the fitted concentration of half-maximal effect; nearly all actives have a fitted effect of over 45% in size
Vaccinia Venus: qHTS for Stage-Specific Inhibitors of Vaccinia Orthopoxvirus: Venus Reporter Primary qHTS | hit rate 0.46% among 330,000 | AID 720580, 2013 | Potency, µM (top dose mostly 36.5 µM), without a hit: at the highest dose activity change, negative = inhibition, usual class: inhibitors | Vaccinia virus Venus reporter expression, fluorescence; calls by dose curve; tested in A549 cells; note: potency is the fitted concentration of half-maximal effect; nearly all actives have a fitted effect of over 30% in size
MARV entry inh: qHTS for inhibitors of binding or entry into cells for Marburg Virus; Marburg virus pseudotyped entry inhibition, cell reporter; Potency, µM (top dose mostly 37.8 µM), for inactives: top-dose activity change, negative = inhibition, usual class: inhibitors; hit rate 1.8% among 300,000; calls by dose curve; tested in HEK293 cells; note: potency is the fitted concentration of half-maximal effect
Lassa entry inh: qHTS for Inhibitors of binding or entry into cells for Lassa Virus | Potency, µM (top dose mostly 37.9 µM), for the others: at the top dose activity change, negative = inhibition, most hits filed as inhibitors | Lassa virus pseudotype entry inhibition, cell reporter | AID 540256, 2011 | hit rate 1.2% among 300,000; calls by dose curve; tested in HEK293 cells; note: potency is the fitted concentration of half-maximal effect; nearly all actives have a fitted effect of over 50% in size
VACV mCherry inh: qHTS for Stage-Specific Inhibitors of Vaccinia Orthopoxvirus: mCherry Reporter Primary qHTS; Vaccinia virus mCherry reporter infection, fluorescence; Potency, µM (top dose mostly 36.5 µM), for the others: at the top dose activity change, negative = inhibition, usual class: inhibitors; hit rate 0.63% among 310,000; AID 720579, 2013; calls by dose curve; tested in A549 cells; note: potency is the fitted concentration of half-maximal effect; nearly all actives have a fitted effect of over 35% in size
* hit, by the source's call; i = inactive; ? = inconclusive; . = not tested or not shown; [ ] = another dose, or the depositor's remark. % is set by controls: 0 for no effect and ±100 for the full control effect.

SMILES	HCMV inh	FMDV inh	Vaccinia Venus	MARV entry inh	Lassa entry inh	VACV mCherry inh
CC(=O)c1c(C)[nH]c(C(=O)OCC(=O)Nc2cc(S(=O)(=O)N3CCCC3)ccc2Cl)c1C	?	?	-11.0%	?	?	-6.5%
C/C(=N\NC(=S)NCCc1ccccc1)c1ccc(C)cc1	27.0	-9.0%	-12.5%	16.4µM*	?	-12.8%
CCCC(=O)N(Cc1cc(=O)[nH]c2ccccc12)c1ccc(C)cc1C	17.0	-21.4%	.	.	.	.
COc1cccc(Nc2nnc(SCc3cc([N+](=O)[O-])cc4c3OCOC4)s2)c1	-10.2	15.8µM*	?	-18.7%	-12.0%	.
COc1ccc(-c2nn(-c3ccccc3F)cc2CNCCn2nc(C)cc2C)cc1	-73.1*	?	-14.7%	.	.	i
COc1ccc(S(=O)(=O)Nc2c(C)cc(C)cc2C)c2cccnc12	-61.8*	?	-15.8%	.	.	i
O=C(CCCN1C(=O)/C(=C/c2ccccc2)SC1=S)Nc1cccc(O)c1	-96.6*	14.2%	?	.	.	?
CC1CCCN(S(=O)(=O)c2ccc(NC(=O)C3CCN(C(=O)c4ccco4)CC3)cc2)C1 (stereo unspecified)	-60.1*	16.7%	-10.4%	-24.0%[46.1 µM]	-8.4%[46.1 µM]	-16.6%
NC(=O)Nn1c(CCC(=O)O)ccc1-c1ccc(F)cc1	-93.3*	-15.8%	.	-25.7%	6.9%	.
COc1ccc(N(C(=O)CNC(=O)c2ccco2)C(C(=O)NCC2CCCO2)c2ccccc2)cc1OC (stereo unspecified)	25.5	2.6%	-6.2%	13.8%[46.1 µM]	19.6%	-10.7%
Cc1ccc(-n2ncc3c2CCCC3NC(=O)CCCN2CCCC2=O)cc1C (stereo unspecified)	-7.3	0.0%	-9.6%	-4.5%	-9.9%	-11.1%
Cc1ccc(NC(=O)c2cc(S(=O)(=O)N3CCOCC3)cs2)cc1	4.2	?	-17.3%	-2.4%[46.1 µM]	-29.1%[46.1 µM]	-24.2%
CCOC(=O)C1CCN(C(=O)c2ccc3c(c2)C(=O)N(c2ccccc2C)C3=O)CC1	-8.7	17.5%	-5.9%	28.8%	?	-16.2%
Cc1ccc2c(c1)C1CN(C)CCC1N2C(=O)c1ccc(Br)o1 (stereo unspecified)	53.4	-0.1%	-15.2%	10.5%	9.2%	.
COc1ccc(N2CCC(CNC(=S)Nc3c(C)cc(C)cc3C)C2)cc1 (stereo unspecified)	-70.2*	0.0%	.	.	.	.
COCCNC(=O)/C(C#N)=C/c1ccc(SC)cc1	-26.5	19.1%	2.1%	-3.1%[46.1 µM]	-0.2%[46.1 µM]	-23.4%
COc1cc(Br)cc(C(c2c(C)n(C)n(-c3ccccc3)c2=O)c2c(C)n(C)n(-c3ccccc3)c2=O)c1O	12.2	-4.2%	4.6%	20.9%[14.2 µM]	-11.3%	-9.6%
CCn1c(O)c(C(=O)C[C@@H]2NCCc3ccccc32)c(=O)n(CC)c1=S	.	.	.	-22.2%	.	.
CC(NC(=O)c1ccc2ccccc2n1)c1ccc(Br)cc1 (stereo unspecified)	17.3	-5.6%	-1.1%	?	5.62µM*	-1.3%
Cc1ccc(Nc2nc3c(S(=O)(=O)c4ccccc4)nnn3c3ccsc23)c(C)c1	13.6	2.9%	-22.8%	.	5.0%[46.1 µM]	i
NC1=NC(c2ccc(Br)cc2)n2c(nc3ccccc32)N1 (stereo unspecified)	?	10.2%	-10.3%	-14.2%[46.1 µM]	0.6%[46.1 µM]	-13.2%
CCn1cc(C(=O)NCc2ccccc2)c(=O)c2cc(S(=O)(=O)N3CCCCCC3)ccc21	-37.2	-10.2%	-21.8%	20.1%[46.1 µM]	?	?
C[C@@H]1CN([C@@H](C)CO)C(=O)c2cc(NS(C)(=O)=O)ccc2O[C@@H]1CN(C)Cc1ccc(C(F)(F)F)cc1	-38.1	-7.5%	-27.1%	.	.	-14.1%
COc1c(C)cc(Br)cc1C(=O)Nc1ccc(Cc2ccncc2)cc1	-72.0*	?	-9.3%	?	-27.7%[46.1 µM]	-2.2%
COc1ccccc1-c1cc2c(Nc3ccc(N4CCN(C)CC4)cc3)nccc2[nH]1	19.4	.	.	.	.	.
SMILES	HCMV inh	FMDV inh	Vaccinia Venus	MARV entry inh	Lassa entry inh	VACV mCherry inh
Cc1nn2c(=O)cc(COC(=O)c3ccc(NC(=O)COc4ccccc4F)cc3)nc2s1	3.6	10µM*	-23.0%	.	1.6%[46.1 µM]	-10.0%
O=C(NCc1ccc(Cl)cc1)c1ccc2c(=O)n(CC3CCCO3)c(=S)[nH]c2c1 (stereo unspecified)	?	17.8µM*	-1.9%	7.8%[46.1 µM]	?	-15.0%
O=C(NCc1ccccc1)C1CCN(c2ncnc3c2nc2n3CCCCC2)CC1	-10.6	-8.4%	-6.6%	.	8.8%[46.1 µM]	i
COc1cc(NCc2ccccc2O)c2ncccc2c1	17.9	8.4%	-9.9%	?	?	?
CCOC(=O)N/N=C1\C[C@@H](O)[C@@H](O)[C@@H]2[C@@H]3C(=O)N(C4CCCCC4)C(=O)[C@@H]3CC[C@H]12	.	.	.	-24.9%[14.2 µM]	.	.
COc1ccc(Br)cc1Cn1nnc(C(=O)Nc2ccc(C)cc2C)c1N	-74.0*	-4.2%	-22.0%	?	6.6%[46.1 µM]	?
O=C(Nc1ccc(-c2csc(Nc3ccccc3)n2)cc1)c1cccc(C(F)(F)F)c1	-81.2*	?	?	.	.	?
COc1ccccc1C1CCCN1Cc1nc(-c2cc3c(cc2Cl)OCO3)oc1C (stereo unspecified)	-24.4	-19.5%	-0.6%	?	?	?
O=C1c2ccc(-c3nc4ccccc4o3)cc2C(=O)N1Cc1cccnc1	-25.4	.	-1.3%	-0.2%	6.6%	-15.4%
COc1ccc([C@H]2C[C@H](c3ccccc3)Nc3nc(N)nn32)cc1	.	.	.	0.5%	.	.
CC(C)(C)c1ccc(-c2noc(CCC(=O)NCc3ccco3)n2)cc1	-81.2*	-8.4%	?	?	?	-0.1%
COCc1ccc(CN2Cc3ccccc3OC(c3ccccc3F)C2)o1 (stereo unspecified)	.	1.8%	-28.3%	.	.	i
Cc1nc2c(ccc3nc(NC(=O)c4ccc5c(c4)OCCO5)sc32)s1	-82.5*	.	-23.5%	?	-23.5%	-7.5%
COc1ccccc1CCNC(=O)CSCC(=O)Nc1ccccc1F	-29.8	-28.3%	-18.9%	.	.	-1.1%
Cn1ccc2cc3c(cc21)CCN3C(=O)Nc1cccnc1	77.6	47.8%	-8.0%	?	?	i
CC(c1nc2ccccc2n1Cc1ccccc1)N1CCCCC1 (stereo unspecified)	-66.8*	?	0.0%	?	-54.4%[46.1 µM]	i
COc1ccc2c(c1)c(C(=O)N1CCN(C)CC1)c(C)n2-c1ccccc1	26.7	5.4%	-17.8%	2.7%	-2.9%	-23.5%
Cc1[nH]c2ccc(C(=O)Nc3ccncc3)cc2c1C	-62.9*	-21.6%	.	.	.	.
N#CC(=C1C=CC(=NO)C(Cl)=C1)c1ccc(Cl)cc1	-74.0*	-14.5%	-8.8%	-21.4%	?	-7.3%
COc1ccc(CNc2nc3ccccc3n2C)c(O)c1	85.0	11.4%	-7.9%	11.2µM*	?	-25.2%
COP(=O)(OC)c1ccc(NCc2cc(O)ccc2O)cc1	?	8.4%	-4.1%	4.47µM*	-23.4%	-11.7%
CN1C(=O)C(=Cc2sc(=O)n(-c3ccccc3)c2N(C)C)C(=O)N(C)C1=O	-60.1*	15.8µM*	26.9%	?	-62.7%	-7.1%
O=C(NC(=S)Nc1nc(-c2cccc([N+](=O)[O-])c2)cs1)c1cc(Cl)ccc1Cl	1.7	?	-12.8%	?	?	-17.3%
C[C@H](CO)N1C[C@H](C)[C@@H](CN(C)S(=O)(=O)c2ccc(F)cc2)Oc2ccc(NC(=O)Nc3ccccc3)cc2C1=O	-8.7	0.0%	-19.3%	.	.	-6.8%
CCOc1ccc(C(C(=O)NCC2CCCO2)N(C(=O)c2snc(C(N)=O)c2N)c2cccc(F)c2)cc1 (stereo unspecified)	-14.1	-16.1%	-8.6%	?	?	-16.0%
